POLK inh: blocks human DNA polymerase kappa activity; Potency, µM (top dose mostly 107 µM), without a hit: at the top dose activity, negative = inhibition, most hits filed as inhibitors; Q9UBT6; 400,000 compounds, 0.53% hits; purified Pol kappa, fluorescent DNA synthesis assay, 10 min; further: on the % scale 0 is the no-effect control and ±100 the full control effect
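10 nM Pol kappa was preincubated with compounds for 15 min at room temperature. Reaction started with 50 nM (final) substrate. Fluorescence read kinetically at 0 and 10 min.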
Pol eta inh: inhibitors of human DNA polymerase eta; Q9Y253; recombinant Pol eta, fluorescent DNA replication assay; Potency, µM (doses to about 114 µM), for inactives: at the highest dose activity change, negative = inhibition, hits mostly inhibitors; 390,000 compounds, 1.2% hits; further: on the % scale 0 is the no-effect control and ±100 the full control effect
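Fluorescent replication assay: 50 nM final substrate added after a 15 min room-temperature compound preincubation with 10 nM enzyme. Signal taken at 0 min and again at 10 min.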
FEN1 inhibitor: blocks human flap endonuclease 1; P39748; Recombinant FEN1 flap cleavage, fluorescence, 15 min; Potency, µM (series often up to 114 µM), inactives show top-dose activity change, negative = inhibition, usual class: inhibitors; 390,000 compounds, 0.35% hits; AID 588795; further: on the % scale 0 is the no-effect control and ±100 the full control effect; nearly all actives have a fitted effect of over 65% in size
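Potency values derive from four-parameter Hill fits of normalized qHTS data. The reaction used 10 nM FEN1 preincubated 15 min at room temperature with compound, then 50 nM DNA substrate, read at 0 and 15 min.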
Pol beta inh: DNA polymerase beta (human) inhibition. P06746. Pol beta primer extension/strand displacement, fluorescence kinetic. Potency, µM (top dose mostly 114 µM), for the others: at the highest dose activity change, negative = inhibition, usual class: inhibitors. 340,000 compounds, 1.3% hits. AID 485314; further: on the % scale 0 is the no-effect control and ±100 the full control effect
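Values derive from four-parameter Hill fits of normalized kinetic data: reads at 0 and 10 min following addition of 50 nM substrate to 10 nM Pol beta preincubated 15 min with compound.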
WRN helicase inh: inhibitors of human WRN helicase; AID 651768; WRN helicase unwinding, fluorescent forked duplex, kinetic; 360,000 compounds, 0.46% hits; Q14191; Potency, µM (top dose mostly 114 µM), without a hit: at the highest dose activity change, negative = inhibition, hits mostly inhibitors; further: on the % scale 0 is the no-effect control and ±100 the full control effect; nearly all actives have a fitted effect of over 55% in size
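Fluorescence dequenching readout, ex 525 nm/em 598 nm, kinetic mode: forked duplex DNA (100 nM final) with adjacent fluorophore and quencher unwound by WRN (20 nM final) with 2 mM ATP. Compound preincubation 15 min, room temperature.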
Pol iota inh: inhibitors of human DNA polymerase iota; Potency, µM (series often up to 115 µM), inactives show at the highest dose activity, negative = inhibition, actives largely listed as inhibitors; Q9UNA4; 390,000 compounds, 1% hits; Pol iota fluorescent replication assay, 10 min
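Pol iota at 10 nM preincubated 15 min with compounds at room temperature; reaction started with fluorescent substrate, 50 nM final. Fluorescence read kinetically at 0 and 10 min; buffer-only wells as negative control.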
An asterisk follows results filed as active; ? = inconclusive; nt = no result shown; [ ] = another dose, or the depositor's remark. This is a sample that favours compounds with a hit; in the whole collection about 2.4% have one here. The call rests on the fitted dose curve; in most records, active means well fitted curve in the direction sought with a large enough effect; inconclusive means small, poorly fitted or top-dose-only effect, or another doubt; inactive means no such curve, though single readings can be large; an effect the other way counts as inactive or inconclusive. Potency means the concentration at half of the fitted maximal effect.

SMILES	POLK inh	Pol eta inh	FEN1 inhibitor	Pol beta inh	WRN helicase inh	Pol iota inh
Cc1ccc2cccc(OCC(=O)c3cc(C)n(Cc4ccco4)c3C)c2n1	nt	nt	nt	11µM*	nt	nt
COc1ccc(C(=O)Nc2ccccc2C(=O)O)cc1NC(=O)C(c1ccccc1)c1ccccc1	-19%	89µM*	-21%	?	-12%[11.6 µM]	7%
O=C1NC(=S)S/C1=C\c1coc2ccc(O)cc2c1=O	-20%	50µM*	-24%	?	?	?
CCOc1cccc(/C(O)=C2/C(=O)C(=O)N(CCOC)C2c2ccco2)c1 (configuration not stated)	-12%	?	7%	79µM*	3%	?
COc1ccc([C@H]2CC(=O)C[C@@H](CCn3nnc4ccccc43)O2)cc1	nt	nt	nt	nt	1%	nt
COc1cc(/C=C2\SC(=O)N(CC(=O)Nc3ccccc3F)C2=O)cc(Cl)c1O	?	50µM*	-31%	?	-8%[57.1 µM]	?
Cc1nc2ccccc2c(=O)n1/N=C/c1c(O)ccc2oc3c(c12)CCCC3	1%	-8%	-4%	4%	-8%[57.1 µM]	89µM*
COC(=O)CCC(=O)OC1(C)C(=O)C=C2C=C(C3CC3)N(Cc3ccc(OC)cc3)C=C2C1=O (configuration not stated)	-15%	10%	-10%	2%	-6%	18µM*
O=S(=O)(N/N=C\c1ccccc1O)c1ccc(Cl)cc1	-4%	1%	26%	-1%	1%	-11%
Cc1nc2c(c(=O)n1Cc1ccccc1Cl)c1nc3ccccc3nc1n2Cc1ccco1	nt	nt	nt	20µM*	nt	nt
CCOC(=O)C1(C)CCN1C(=O)c1ccccc1 (configuration not stated)	nt	nt	nt	nt	-3%	nt
COc1cccc(C(c2c(C)[nH]n(-c3ccccc3)c2=O)c2c(C)[nH]n(-c3ccccc3)c2=O)c1O	-19%	9%	-26%	26%	-10%[11.6 µM]	1µM*
COc1cccc(C2C3=C(N=c4s/c(=C\c5cccc(O)c5)c(=O)n42)c2ccccc2CC3)c1OC (configuration not stated)	8%	-14%	-11%	19%	-9%	7%
Cc1c(CNC2CCCCC2)c(C(=O)O)c(C)n1Cc1ccc(F)cc1	-10%	0%	-2%	18%	nt	-12%
COC(=O)CSc1nc(-c2ccccc2)nc2ccc(F)cc12	-15%	4%	-20%	-2%	4%	12%
COc1ccc(C(=O)CSc2nc(C)cc(=O)[nH]2)cc1	2%	12%	-2%	5%	-1%	10%
N#C/C(=C\c1ccc(Cl)cc1)c1nc2ccccc2[nH]1	-10%	0%	-14%	0%	nt	41%
COc1ccc2oc(=O)c(-c3nnc(NCc4ccco4)s3)cc2c1	?	?	?	25µM*	?	10µM*
CCOc1ccc(N2C(=O)c3n[nH]c(-c4cccs4)c3C2c2cccc(F)c2)cc1 (configuration not stated)	1%	nt	?	8%	nt	13µM*

From PubChem BioAssay
